Screening results as filed in PubChem.
Compounds with a hit are over-represented: about 11% of the library has one in this group of screens.
OTUD3 block: inhibitors of human OTUD3 deubiquitinase; purified OTUD3, Ub-rhodamine fluorescence, 2 h; inhibition, % at 25 µM; hit rate 0.7% among 47,000; AID 1645858, 2021
USP17 inh: inhibitors of human USP17 deubiquitinase; Ubiquitin carboxyl-terminal hydrolase 17-like protein 5 (Homo sapiens), A8MUK1; purified USP17, Ub-rhodamine cleavage fluorescence, 3 h; inhibition, % at 50 µM; hit rate 6.5% among 47,000
USP30 inh: inhibitors of human USP30 deubiquitinase. purified USP30, Ub-rhodamine cleavage fluorescence. hit rate 5.3% among 47,000. inhibition, % at 25 µM
USP28 inh: inhibitors of human USP28 deubiquitinase. purified USP28, Ub-rhodamine cleavage fluorescence, 30 min. Ubiquitin carboxyl-terminal hydrolase 28 (Homo sapiens), Q96RU2. inhibition, % at 25 µM. hit rate 3% among 47,000
Target sequence (Q96RU2 whole entry, looked up): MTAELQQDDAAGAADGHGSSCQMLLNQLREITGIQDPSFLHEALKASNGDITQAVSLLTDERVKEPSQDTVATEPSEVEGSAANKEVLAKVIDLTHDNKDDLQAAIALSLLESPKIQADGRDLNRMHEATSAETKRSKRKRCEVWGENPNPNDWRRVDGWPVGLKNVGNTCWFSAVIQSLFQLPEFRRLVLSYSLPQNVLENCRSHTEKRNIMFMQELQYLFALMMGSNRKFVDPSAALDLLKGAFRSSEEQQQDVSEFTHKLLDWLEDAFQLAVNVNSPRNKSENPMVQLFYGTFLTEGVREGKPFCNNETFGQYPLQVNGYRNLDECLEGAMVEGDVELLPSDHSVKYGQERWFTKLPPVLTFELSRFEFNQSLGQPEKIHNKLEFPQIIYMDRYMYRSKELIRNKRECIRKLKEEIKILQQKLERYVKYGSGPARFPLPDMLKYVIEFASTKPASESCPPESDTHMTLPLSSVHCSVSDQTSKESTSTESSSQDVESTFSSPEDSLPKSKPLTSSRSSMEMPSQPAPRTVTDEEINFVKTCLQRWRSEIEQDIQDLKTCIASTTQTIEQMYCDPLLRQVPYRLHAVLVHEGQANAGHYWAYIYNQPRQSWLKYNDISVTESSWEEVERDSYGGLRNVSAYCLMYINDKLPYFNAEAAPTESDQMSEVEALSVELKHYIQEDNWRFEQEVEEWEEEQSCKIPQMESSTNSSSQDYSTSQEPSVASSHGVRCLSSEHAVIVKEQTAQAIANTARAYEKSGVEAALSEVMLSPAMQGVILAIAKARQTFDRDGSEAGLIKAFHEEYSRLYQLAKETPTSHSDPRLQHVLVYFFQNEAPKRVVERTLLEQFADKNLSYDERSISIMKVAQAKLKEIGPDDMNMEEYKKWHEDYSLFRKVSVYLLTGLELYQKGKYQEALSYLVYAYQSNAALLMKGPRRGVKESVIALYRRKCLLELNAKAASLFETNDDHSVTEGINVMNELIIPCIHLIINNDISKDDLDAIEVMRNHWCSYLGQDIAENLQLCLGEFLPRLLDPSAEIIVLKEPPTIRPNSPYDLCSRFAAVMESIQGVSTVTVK
Hits are given with their value; n = inactive; x = not tested or not shown. Rule as the data show it: active = inhibition above about 30%; inactive = the rest.

SMILES	OTUD3 block	USP17 inh	USP30 inh	USP28 inh
c1ccc(CSc2nc3ccccc3n2Cc2ccccn2)cc1	n	n	n	n
COc1ccc(S(=O)(=O)NCCSc2ccccc2)cc1Br	n	n	37	n
CC(OC(=O)c1c2c(nc3ccccc13)CCCC2)C(=O)Nc1ccc(Cl)cc1Cl (stereo not drawn)	n	30	n	n
Cc1nc2ccccc2nc1SCC(=O)Nc1ccc2c(c1)OCO2	n	47	66	n
O=C(COc1ccc(C(=O)OCc2csc(-c3ccccc3)n2)cc1)Nc1cccc(C(F)(F)F)c1	n	31	33	n
O=C(C1CCOC1)N1CCC2(CC1)CN(c1cccnc1)c1ccccc12 (stereo not drawn)	n	x	49	n
Cc1ccc(NC(=O)c2c3c(nc4ccccc24)CCCCC3)c(C)c1	n	74	35	n
Cc1ccc2c(c1)N(Cc1nc(-c3ccc(F)cc3)no1)C(=O)CO2	n	n	n	51
COc1c(-c2ccccc2)c2ccccc2[nH]c1=O	n	n	n	n
CC(C)C[C@@H](C(=O)N[C@@H](CC(=O)O)C(=O)O)N1C(=O)N2CCc3c([nH]c4ccccc34)[C@@]2(C)C1=O	n	n	n	n
COCCNC(=O)CCCn1c(=O)c2cc(OC)c(OC)cc2n(CC(=O)N2CCCc3ccccc32)c1=O	n	n	n	n
CC(C)Cc1nc2sc3c(SCC(=O)N4CCCCC4)ncnc3c2c2c1CCC2	n	n	n	n
Cn1c(=O)cc(SCC(=O)NC2CCN(Cc3ccccc3)CC2)c2ccc(Cl)cc21	n	33.5	50.2	n
COc1ccc(C(=O)Nc2ccc3c(c2)C(=O)N(C)c2ccccc2O3)cc1	n	n	n	70.6
O=C(Cc1ccccc1F)NCC(=O)Nc1nc2ccccc2[nH]1	n	n	n	n
CCCCS(=O)(=O)N1CCC(Cc2nc3cccnc3n2C)C1 (stereo not drawn)	n	n	n	n
CC(C)OCCCn1c(=O)c2ccccc2n2c(CCC(=O)N3CCN(c4ccccn4)CC3)nnc12	n	n	n	n
c1cncc(-c2cnc3sc(NCc4ccc5c(c4)OCO5)nn23)c1	60	61	101	87
CC(=O)Nc1ccc(C(=O)Nc2cccc(-c3noc(C)n3)c2)cc1	n	48	x	x
Cn1c(=O)c2c(-c3cccc(F)c3)c(Nc3ccccc3)oc2n(C)c1=O	n	n	n	39.1
CCN1CC(c2ccn3ncc(C(=O)Nc4ccc(Cl)cc4)c3n2)CC1=O (stereo not drawn)	n	n	n	n
O=C(Cc1ccc(Cl)cc1)N1CCN(c2ncnc3c2nnn3Cc2ccccc2)CC1	n	n	35	n
COc1ccc(Cc2cccc(C3CCN(S(=O)(=O)c4cn(C)nc4C)CC3)n2)cc1	n	n	n	n
CCc1ccc(-n2c(C)cc(/C=C3\C(=N)N4N=CSC4=NC3=O)c2C)cc1	n	46.0	n	n
COc1cc(NC(=O)Cc2cn3ccccc3n2)cc(OC)c1	n	n	n	n
SMILES	OTUD3 block	USP17 inh	USP30 inh	USP28 inh
CCN(C(=O)c1cccc(-n2nc(C)cc2C)c1)[C@H]1C[C@@H](c2ccccc2)OC2(CCNCC2)C1	n	n	34	n
CS(=O)(=O)N1CCN(c2ccc(-c3ccc(F)cc3)nn2)CC1	n	n	n	n
O=c1c2nnn(-c3cccc(Cl)c3)c2ncn1Cc1nc(-c2ccc(F)cc2)no1	n	n	n	n
O=C(Nc1cccc(Cl)c1)c1ncn2c1CNS(=O)(=O)c1ccccc1-2	n	33	36	66
CCN1C(=O)c2c(C(=O)NC3CC3)ncn2CC1(C)C(=O)NCc1ccc(F)cc1 (stereo not drawn)	n	n	n	n
Cc1c(Cl)cccc1NC(=O)Cn1cc(C(=O)C2CC2)c2ccccc21	n	n	n	n
Cc1nc2ccccn2c1C1(O)C(=O)Nc2c(Cl)cc(Cl)cc21 (stereo not drawn)	n	52	n	n
Cc1ccc(CCNC(=O)c2cc(Nc3ccccc3)nc3ccccc23)cc1	n	n	n	n
O=C(NCc1nc(-c2ccc3c(c2)ncn3C2CCCC2)no1)c1cccs1	n	n	n	n
CCC(=O)N1c2ccc(S(=O)(=O)NCC(=O)NCc3ccc(C)cc3)cc2CC1C (stereo not drawn)	n	n	34	n
Cc1ccc(-n2ncc3c2ncn2c(C)nnc32)cc1C	n	n	45	n
CCOC(=O)c1cnn(-c2ccc(C(=O)Nc3ccc(C)c(Cl)c3)cc2)c1N	n	61.8	n	n
O=C(c1cnn2cccnc12)N1CCn2c(nnc2C2CC2)C1	n	n	n	n
CN1C(=O)COc2cc(-c3noc(C(=O)NC4CCCCCC4)n3)ccc21	n	n	56	n
CCN(C(=O)c1cc2c(s1)-c1ccccc1OC2)c1ccccc1F	n	n	n	52
CC1=C(c2ccc(C(C)C)cc2)S(=O)(=O)N(CC(=O)Nc2ccccc2C)C1=O	n	n	32	39
O=C(Cn1cnc2c(c1=O)CCN(Cc1ccccc1)C2)Nc1ccccc1Cl	n	n	n	n
Fc1ccc(Cn2cc(-c3noc(-c4ccccn4)n3)nn2)cc1	n	n	n	n
O=C(NCC1(O)CCc2ccccc21)c1ccc2c(c1)OCO2 (stereo not drawn)	n	n	33	n
O=C(Nc1ccc(F)cc1)c1c(O)c2cnn(Cc3ccccc3)c2[nH]c1=O	n	n	n	n
COc1ccccc1N1CCN(C(=O)CSc2cc(=O)n(C)c3ccccc23)CC1	n	n	32.0	n
COc1ccc(CC(=O)N2CCC(c3nc(C)ncc3-c3cc(C)no3)CC2)cc1	n	n	n	n
Cc1nc(C(N)=O)c2[nH]c(=O)n(C3CCCCC3)c2n1	n	n	n	n
Cc1cccc(C(C)C)c1NC(=O)CN1c2ccc(F)cc2-c2ccccc2S1(=O)=O	n	n	30.1	n
CCN(CCO)c1ncnc2c1sc1nc(-c3ccccc3)c3c(c12)CCC3	n	33	n	n
SMILES	OTUD3 block	USP17 inh	USP30 inh	USP28 inh
COc1cccc(NC(=O)CCCSc2nc3ccccc3[nH]2)c1	n	n	n	37
CC(=O)c1ccccc1NC(=O)c1cccc(S(=O)(=O)N2CCCc3ccccc32)c1	n	n	n	n
Cc1c(-c2nsc(NC(=O)c3ccc(Cl)cc3)n2)nnn1-c1ccccc1F	n	39	86	64
CC(C)(C)NC(=O)c1cn2c3c(cccc3c1=O)CC2	n	n	n	n
CCOc1ccc(CCNC(=O)CN2CCN(Cc3ccc(F)cc3)C2=O)cc1OCC	n	n	n	n
COc1ccc(NC(=O)CCC(=O)N(c2ccccc2)c2ccccc2)c(OC)c1	n	n	n	n
COc1ccccc1NC(=O)c1cc2c(C)nn(Cc3ccccc3)c2s1	n	70	n	n
O=C(COC(=O)c1ccc2[nH]c3c(c2c1)CCCC3)Nc1ccc2c(c1)OCO2	n	66	42	n
